From PubChem
Hits are enriched below; roughly 1.4% of the tested compounds scored in any of these assays.
BRCA1 expr up: activators of BRCA1 expression. MCF7-BRCA1-FFLuc reporter, luminescence, 48 h; response scale: scaled: vehicle 0%, 10 µM genistein 100%. Potency, µM (series often up to 46.1 µM), for inactives: at the top dose activation, most hits filed as activators. 1.1% of 380,000 active; note: potency is the fitted concentration of half-maximal effect; nearly all actives have a fitted effect of over 80% in size
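Cells: MCF7-BRCA1-FFLuc, 2000/well. Exposure: 48 h, 37 °C, 5% CO2. Read: luminescence, 15 min post-substrate. Controls: genistein 10 microM (maximal activation), DMSO (neutral).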
IL2 activator: IL-2 activation; IL-2 activation reporter assay, cell-based qHTS; stimulated with anti-CD3/CD4/CD28 beads; in transgenic mouse T cells; activation, % (series mostly up to about 46 µM); 0.065% of 360,000 active; in the data active = activation above about 50%; inconclusive = mostly about 30% to 49%; note: 0% is about no effect
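Using fluorescent plate cytometry, EGFP and DsRed are detected in transgenic mouse T cells stimulated 18 h at 37 degrees C with antibody-coated beads after 60 min compound pretreatment.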
N370S GC: N370S glucocerebrosidase modulation, Gaucher chaperone candidate; AID 2101; 0.092% of 330,000 active; Potency, µM (top dose mostly 59.4 µM), without a hit: at the top dose activity change, negative = inhibition, actives largely listed as inhibitors; N370S GC spleen homogenate, 4MU-glucoside fluorescence; P04062;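 note: potency is the fitted concentration of half-maximal effect; 0% = full enzyme activity and -100% = no enzyme basal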
Nrf2 activator: Nrf2 pathway activation; 0.31% of 410,000 active; AREc32 ARE-luciferase reporter (MCF7-derived line), luminescence, 24 h; Potency, µM (series often up to 46.1 µM), without a hit: at the highest dose activation, actives largely listed as activators; AID 624171; note: potency is the fitted concentration of half-maximal effect; % of control where 0% means no effect; nearly all actives have a fitted effect of over 65% in size
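ARE activation measured as luciferase luminescence (Steady-Glo, 30 min RT) in AREc32_Fluc cells after 24 hr compound exposure at 37 deg C, 5% CO2; cells seeded overnight at 1000/well in OPTI-MEM, 5% FBS.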
a7 integrin act: activates integrin-mediated alleviation for muscular dystrophy. alpha7betagal myoblasts, beta-gal FDG fluorescence, 48 h. Potency, µM (series often up to 38.3 µM), without a hit: at the highest dose activation, usual class: activators. AID 624291. 0.064% of 350,000 active;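 note: potency is the fitted concentration of half-maximal effect; 100% = response of the positive control SU9516; nearly all actives have a fitted effect of over 60% in size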
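Alpha7betagal+/- myoblasts (passage 13) were plated 16-24 hr, then exposed to compounds (1:260 dilution of DMSO stock) for 48 hours at 37C. After MPER lysis, β-galactosidase reporter activity was read as FDG fluorescence (ex 480/em 540) after 30 minutes.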
BCR signal inh: inhibitors of chronic active B-cell receptor signaling. ABC-DLBCL IkBa-CBG/CBR reporter, luminescence ratio, 4 h. Potency, µM (highest dose often 46.1 µM), for inactives: top-dose activity change, negative = inhibition, usual class: inhibitors. 0.05% of 340,000 active. AID 493014; active = well fitted inhibition curve with a large enough effect in the signal ratio, with a control signal flat, not every such curve was filed as active; inconclusive = small, poorly fitted or top-dose-only effect, or effect the other way, or a change in a side signal; the % refers to the signal ratio;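 note: potency is the fitted concentration of half-maximal effect; plate controls were basal doxycycline-induced cells for no effect and cells given 10 µM MG132 for full effect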
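Compounds up to 46 uM were incubated four hours with TMD8 cells whose green CBG68 luciferase is fused to IkappaBalpha; red CBR luminescence normalised the signal, and concentration-effect curves were fitted to fusion, red and ratio data.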
An asterisk follows results filed as active; ? = inconclusive; nt = no result shown; ! = not confirmed by another sample; [ ] = remark or other dose. Unless noted, calls come from the whole dose curve; as a rule, active = well fitted curve in the direction sought with a large enough effect; inconclusive = small, poorly fitted or top-dose-only effect, or another doubt; inactive = no such curve, though single readings can be large; an effect the other way counts as inactive or inconclusive.

SMILES	BRCA1 expr up	IL2 activator	N370S GC	Nrf2 activator	a7 integrin act	BCR signal inh
CC(=O)c1ccc(Nc2ccc(-c3ccccc3C)nn2)cc1	6.3µM*	-2	-13%	2%	21%	-15%
C/C(=C\C(=O)c1ccccc1)Nc1ccc2c(c1)OCO2	7.9µM*	0	-10%	4%	14%	6%
Cc1cccc(NC(=O)COc2ccc(Br)cc2/C=N/O)c1	4.5µM*	-1	14%	2%	11%	?
CC(=O)c1cccc(Nc2ccc(Br)cc2)c1	10µM*	0	nt	3%	nt	nt
CC(C)(C)c1ccc(C(=O)CS(=O)(=O)c2ccccc2)cc1	4µM*	0	12%	0%	-6%	11%
CCc1ccc(NC(=O)CSc2nnc(-c3ccccc3)n2C)cc1	8%	nt	nt	nt	nt	nt
O=C(OCCN1CCOCC1)c1ccc2c(c1)OCCO2	7.9µM*	-3	3%	0%	9%	nt
Cc1ccc(CONC(=O)c2ccccc2)cc1	2.2µM*	-2	6%	0%	40%	?
COCCSc1ccccc1C(=O)Nc1cc(C)cc(C)c1	-21%	-1	-1%	0%	4.5µM*	?
N=C1C=CC(=C(c2ccc(N)cc2)c2ccc(N)cc2)C=C1	-80%	-1	3.5µM*	10%	-55%	nt
COC(=O)N/N=C(C)/C=C/c1ccccc1	3.5µM*	-6	nt	3%	-1%	nt
COc1ccccc1C1CC(=O)Nc2cc3c(cc21)OCCO3 (centres undefined)	-82%	-1	10%	0%	-15%	23µM*
Cc1cc(OCc2cc(C(=O)N(C)C(C)c3ccccn3)no2)cc(C)c1Cl (centres undefined)	11µM*	-1	-4%	3%	?	-10%
COC(=O)c1ccc(/C=C(\C#N)c2nc3ccccc3s2)cc1	-4%	0	-3%	0%	7%	?
CCCN1CNc2c(c(=O)[nH]c(=S)n2CCc2cccc(OC)c2OC)C1	0%	nt	nt	nt	nt	nt
O=C(c1cccs1)N1CCN(Cc2ccccc2)CC1	29%	-2	4%	-1%	2%	4%
O=C(Nc1cccc([N+](=O)[O-])c1)NC1CCCCCCC1	6.3µM*	-3	-11%	8%	-10%	9%
CC1CCN(C(=O)/C=C/c2ccc(C(C)(C)C)cc2)CC1	52%	-1	16%	2%	13%	?
Cc1ccc(-c2ccc(CCC(=O)O)n2-c2cccc(C(=O)O)c2)cc1	7.1µM*	0	-12%	0%	-30%	7%
Cc1ccccc1-n1c(SC(C)C(=O)NCC2CCCO2)nnc1-c1ccncc1 (centres undefined)	-9%	-3	nt	0%	17%	nt
CCC(C)C(=O)Nc1nc2ccc(S(C)(=O)=O)cc2s1 (centres undefined)	94%	0	5%	5%	16%	-5%
O=C(O)c1cc2c(=O)c3ccccc3oc2nc1C(F)(F)F	8%	0	-2%	2%	-3%	5%
Clc1nc(-c2ccccc2)cc(-c2ccccc2)n1	-47%	2	4%	8.9µM*	7%	9%
O=C(CCc1ccc(O)cc1)c1c(O)cc(O)cc1O	11%	0	18µM*!	13%	-2%	?
Cc1nc(Nc2ccccc2)sc1C(=O)Nc1ccccc1	6.3µM*	-1	-7%	7%	-4%	1%
SMILES	BRCA1 expr up	IL2 activator	N370S GC	Nrf2 activator	a7 integrin act	BCR signal inh
C/C(=N/NC(=O)c1cccs1)c1cccs1	3.5µM*	7	-9%	14%	-1%	?
CN(C)CCN(C(=O)c1cccs1)c1nc2cc3c(cc2s1)OCCO3	11µM*	1	-12%	0%	-6%	?
Cc1ccccc1NC(=O)c1ccc2c(c1)N(C)CCS2	?	-2	5%	4%	-9%	?
COc1cc2c(cc1OC)-c1cc(Nc3ccc(N(C)C)cc3)nc(=O)n1CC2	0%	2	-6%	10%	7%	?
CC(=O)Nc1ccc2c(c1)C(=Nc1ccc(C)cc1)c1ccccc1-2	41%	-1	nt	13µM*	17%	nt
COCCSc1nnc(NC(=O)CSc2ccccc2)s1	-2%	-3	-14%	0%	14%	0%
CCOC(=O)C1Nc2ccccc2C2c3ccccc3CC12 (centres undefined)	17%	-1	nt	2%	7%	nt
COc1ccc(OC)c(N(CCN2C(=O)c3ccccc3C2=O)C(=O)CCl)c1	-17%	-3	nt	13µM*	-62%	nt
COc1ccc(C2c3c(n(C)c4ccccc34)C(=O)N2CC(=O)Nc2ccc(C)c(Cl)c2)cc1 (centres undefined)	nt	nt	nt	0%	nt	nt
Cc1ccc(C(=O)O/N=C(\N)c2ccc(C(F)(F)F)cn2)cc1	?	4	1%	0%	-1%	?
COc1ccc(N2C(=O)CS/C2=N\C(=S)Nc2ccccc2)cc1	-16%	-5	-1%	4%	4%	10µM*
CCCc1cc(C(=O)NC2CCCCC2)no1	?	-1	8%	0%	-16%	?
Cc1ccc(NC(=S)c2ccccc2)cc1	1.3µM*	2	3%	8%	4%	?
C1=Cc2ccccc2/C1=C\c1cc2c3c(c1)CCCN3CCC2	79%	nt	nt	nt	nt	nt
CCCCSc1ncc(C(=O)OCC)c(N)n1	3.5µM*	0	5%	6%	20%	?
CCCCC(=O)Nc1ccc(C2C(=O)c3ccccc3C2=O)cc1	4µM*	2	nt	0%	36%	nt
COc1ccc(CC(=O)N2CCc3ccccc3C2)cc1	56%	-2	0%	3%	?	?
CCOc1ccc(C(=O)Nc2ccc(-c3nc4ccccc4[nH]3)cc2)cc1[N+](=O)[O-]	3.2µM*!	0	-10%	2%	-10%	3%
Cc1ccccc1CS(=O)(=O)c1cnc2ccccc2n1	-55%	-1	8%	8.9µM*	-58%	-13%
CC[N+](CC)(CC)c1ccc(/C=C/c2ccc3ccccc3n2)cc1	-56%	nt	nt	nt	nt	nt
CN1/C(=C\C=C(C#N)C#N)C(C)(C)c2ccccc21	-1%	143*	-13%	2%	8%	6%
Cc1ccc(NC(=O)CSc2nc3ccc(NC(=O)c4ccco4)cc3s2)c(C)c1	0%	nt	nt	7%	nt	nt
CC(=O)NC(Cc1ccc(O)cc1)C(=O)NCC(N)C(=O)c1ccccc1 (centres undefined)	29%	nt	nt	nt	nt	nt
COCCCN1CN=C(Nc2nc3ccccc3o2)NC1	82%	3	6%	2%	36%	-5%
